Screens from PubChem.
CtBP-E1A inh: inhibitors of CtBP/E1A interaction. 340,000 tested, 0.49% active. activity change, % (concentration not given with the values). AID 651724. AlphaScreen GST-E1A/His-CtBP binding, 1536-well; hits give low values; in the data active = activity change below about -65%; inconclusive = mostly about -30% to -63%
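Steps: dispense buffer (Tris pH 8.0, NaCl 300 mM, TCEP 1 mM, BSA, Tween 20); add 5X protein mix (GST-E1A, His-CtBP, 125 nM each); pin 23 nL compound; 2 h at 37 °C, dark; add 5X beads (50 ug/mL); 1 h; read.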
RORg inh: blocks mouse ROR gamma transcriptional activity. P51450. 310,000 tested, 5.4% active. Drosophila S2 Gal4-RORgamma UAS-luciferase reporter, 20 h. AID 2551. Potency, µM (series often up to 53.6 µM), hits mostly inhibitors; note: nearly all actives have a fitted effect of over 60% in size
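Stable Schneider cell line, Gal4 DNA-binding domain fused to ROR gamma, UAS-luciferase. Cmpd 1 hr RT → CuSO4 700 uM final → 20 hr RT → luciferase reagent 10 min → luminescence.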
Six1-Eya2 inh: blocks human Six1 binding to Eya2; Q15475+O00167; 360,000 tested, 0.56% active; activity change, % (concentration not given with the values); AlphaScreen GST-Six1/His-Eya2 binding, biochemical; hits give low values; in the data active = activity change below about -65%; inconclusive = mostly about -30% to -63%
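Compounds are tested against tagged Six1 and Eya2 proteins bridged by glutathione donor and nickel acceptor beads; after a one-hour incubation at 37 °C without light, AlphaScreen emission is recorded.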
VP16 counter: counter-screen for ROR gamma inhibitors: Gal4-VP16 reporter. Drosophila S2 Gal4-VP16 UAS-luciferase, luminescence, 20 h. Potency, µM (titrated, usually from 53.6 µM), actives largely listed as inhibitors. 310,000 tested, 3.5% active;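 note: Gal4-VP16 expression switched on by copper sulfate through the metallothionein promoter; nearly all actives have a fitted effect of over 50% in size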
PKM2 act: activators of human pyruvate kinase M2; purified PKM2, Kinase-Glo ATP luminescence, activation; response scale: 0% is enzyme alone, no compound; 260,000 tested, 0.34% active; Potency, µM (series often up to 57.5 µM), usual class: activators; note: nearly all actives have a fitted effect of over 55% in size
Target sequence (P14618 whole entry, looked up): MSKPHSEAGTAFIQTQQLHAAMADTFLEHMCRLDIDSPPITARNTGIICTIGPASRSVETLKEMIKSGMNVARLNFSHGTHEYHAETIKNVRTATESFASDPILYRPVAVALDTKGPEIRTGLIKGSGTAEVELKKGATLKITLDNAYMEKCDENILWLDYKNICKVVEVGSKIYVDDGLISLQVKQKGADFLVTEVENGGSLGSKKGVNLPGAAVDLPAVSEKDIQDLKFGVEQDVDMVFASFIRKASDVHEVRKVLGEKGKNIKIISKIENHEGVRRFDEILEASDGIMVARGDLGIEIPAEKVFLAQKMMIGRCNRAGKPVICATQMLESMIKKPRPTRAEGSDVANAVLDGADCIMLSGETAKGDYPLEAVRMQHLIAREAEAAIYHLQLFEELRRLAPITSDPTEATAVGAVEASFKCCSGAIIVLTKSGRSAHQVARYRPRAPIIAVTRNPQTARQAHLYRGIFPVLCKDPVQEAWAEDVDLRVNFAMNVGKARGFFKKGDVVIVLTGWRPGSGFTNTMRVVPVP
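Purified hPK-M2 (>95%) run at intermediate activity with 0.1 mM ADP and 0.5 mM PEP in 50 mM imidazole pH 7.2, KCl, MgCl2; 1 h room temperature. ATP formed read by Kinase-Glo luminescence; normalized to uninhibited and no-enzyme controls.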
Of the large screens only hits and unclear results are named; the others gave an inactive call. Most compounds without a hit are left out; they make up all but 5.6% or so of the library. Unless noted, calls come from the whole dose curve; as a rule, active = well fitted curve in the direction sought with a large enough effect; inconclusive = small, poorly fitted or top-dose-only effect, or another doubt; inactive = no such curve, though single readings can be large; an effect the other way counts as inactive or inconclusive.

Cc1nc2nc(SCC(N)=O)[nH]c2cc1Br	none
CN(C)S(=O)(=O)c1cccc(NC(=S)NN=C(Cc2ccccc2)Cc2ccccc2)c1	RORg inh 13µM, VP16 counter inconclusive
Nc1nc(CN2CCN(c3ccccc3)CC2)nc(N2CCCc3ccccc32)n1	none
CC1(C)CC(=O)C(CC(=O)Nc2cc(C(F)(F)F)ccc2Cl)C(=O)C1	none
CC12CN(NC(=O)c3ccccc3F)C3(C#N)CC1CCC23C (stereo unspecified)	none
COc1ccc(C(=O)Oc2cc(/C=N/NC(N)=S)ccc2OC)cc1	RORg inh 11µM, VP16 counter 22µM
Fc1ccc(-c2nc(-c3cccs3)[nH]c2-c2ccc(F)cc2)cc1	none
O=C1C(=O)N(Cc2cccnc2)C(c2ccccn2)/C1=C(/O)c1ccccc1 (stereo unspecified)	RORg inh 0.447µM
O=C(Nc1nnc(C2=COCCO2)o1)c1ccc(Cl)cc1	RORg inh 0.631µM
C/C(Cl)=C\Cn1c(N2CCCC2)nc2c1c(=O)n(C)c(=O)n2C	none (no result: PKM2 act)
COCCN1C[C@@H](CO)O[C@@H](n2cnc3c(NCC(C)C)ncnc32)C1	none (no result: RORg inh, VP16 counter, PKM2 act)
CCCNC(=O)C1(C)CCCN(C(=O)c2ccccc2F)C1 (stereo unspecified)	none (no result: RORg inh, VP16 counter, PKM2 act)
CC1CC(C)CN(S(=O)(=O)N2CCC(C(=O)NCCc3ccccc3)CC2)C1 (stereo unspecified)	none
COc1ccc(Cl)cc1-c1n[nH]c(=S)n1C1CCCCC1	RORg inh 3.98µM, VP16 counter 7.94µM
N#CCCN1CCN(C(=O)c2c(N)no[n+]2[O-])CC1	none (no result: PKM2 act)
CC1(C(=O)Nc2nnc(SCc3ccccc3)s2)Cc2ccccc2C(=O)O1 (stereo unspecified)	RORg inh 10µM
Cc1cc(S(=O)(=O)NCc2ccncc2)c(C)cc1Br	VP16 counter 10µM
CCCSC(=S)c1c(C)[nH]n(-c2ccccc2)c1=O	RORg inh 0.32µM, VP16 counter 0.79µM
C=CCNC(=S)NN=C1CCC(c2ccccc2)CC1 (stereo unspecified)	RORg inh 12.6µM, VP16 counter 20µM
O=C(NC1CCCCC1)C(C1CC1)n1c(=O)c(-c2cc3ccccc3[nH]2)nc2ccccc21 (stereo unspecified)	none (no result: RORg inh, VP16 counter, PKM2 act)
O=C(N/N=C/c1c(O)n(-c2ccccc2Cl)c(=O)c2ccccc12)c1cccnc1	RORg inh 12.6µM
CCN(CC(=O)Nc1sc2c(c1C#N)CCC(C)C2)Cc1nc2ccccc2c(=O)[nH]1 (stereo unspecified)	RORg inh 2.51µM, VP16 counter inconclusive
CCCC(NC(=O)C(C)NC(=O)CO/N=C1\C=C2CCC3C4CCC(C(C)=O)[C@@]4(C)CCC3[C@@]2(C)CC1)C(=O)O (stereo partly specified)	none (no result: PKM2 act)
O=C(COc1ccc2ccccc2c1)NCC(=O)N/N=C/c1ccco1	none
O=C(Nc1nc(N2C(=O)c3ccccc3C2=O)n(-c2ccccc2)n1)c1ccc(F)cc1	CtBP-E1A inh inconclusive, RORg inh 10µM, Six1-Eya2 inh inconclusive, VP16 counter inconclusive
Cc1cc(Cl)ccc1NC(=S)NCc1ccc(S(N)(=O)=O)cc1	none
CC(/C=N\NC(=O)c1cc(C)oc1C)=C\c1ccccc1	RORg inh 6.31µM, VP16 counter inconclusive
COc1cccc(NC(=O)CSc2nnc(-c3ccoc3C)n2-c2ccccc2)c1	none
O=C(O)CNC(=O)/C(=C\c1cccc([N+](=O)[O-])c1)NC(=O)c1ccco1	none
CCNCc1nc2cc(OC)c(OC)cc2c(=O)[nH]1	none
CCCCOc1ccc(S(=O)(=O)N2CCN(C)CC2)cc1	none (no result: RORg inh, VP16 counter, PKM2 act)
CCOC(=O)c1c(NC(=O)C2=C(C)NC(=S)NC2c2ccc(C)cc2)sc(C)c1C (stereo unspecified)	RORg inh 2.8µM, VP16 counter 3.5µM
CCOc1cc(Br)cc(/C=N/NC(=O)c2cccnc2)c1O	CtBP-E1A inh -92, RORg inh 0.79µM, Six1-Eya2 inh -67, VP16 counter 1µM
CCOC(=O)c1c(NC(=O)C2CC2)sc2c1CC(C)(C)OC2	none
Cc1c2cc(O)c(=O)cc-2oc2cc(O)c(O)cc12	CtBP-E1A inh -94, RORg inh inconclusive, Six1-Eya2 inh -89, VP16 counter inconclusive, PKM2 act inconclusive
